Assay outcomes as filed in PubChem BioAssay.
TTR transcr act: TTR transcription activators in neuroblastoma reporter cells, primary screen, cell-based, luminescence, SH-SY5Y, TTR promoter Gaussia luciferase | hit rate 1.3% among 92,000 | activation, % at 16.7 µM | AID 1117267, 2014 | 100% = recombinant luciferase protein wells;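 active = activation above the mean of all tested compounds plus 3 SD, cut at about 9.5% in these data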;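 note: cells exposed to compounds for one day before reading; 0% = median of all test compound wells on the plate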
HuH7 TTR inh: TTR promoter reporter inhibitors in hepatoma cells, counter-screen for TTR transcription activator project, cell-based, luminescence, HuH7 hepatoma; hit rate 4% among 1,100; HuH7 TTR promoter-Gaussia luciferase reporter; inhibition, % at 16.7 µM; AID 1117279, 2014; shares compounds with TTR transcr act;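 active = average inhibition above the solvent-only control wells' mean plus 3 SD, cut at about 15% in these data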;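 note: 0% = cells with DMSO only and 100% = cells with inhibitor control FD; inhibitors lower well luminescence so higher value means more inhibition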
TTR up confirm: TTR transcription activators, retest, confirmation, cell-based, luminescence, SH-SY5Y, triplicate; shares compounds with TTR transcr act; SHSY5Y TTR promoter Gaussia luciferase; 100% = purified Lucia enzyme wells, no cells; activation, % at 16.7 µM; 1,100 tested, under 10 active; AID 1117280, 2014;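 active = mean activation above a set limit taken from the earlier primary screen, cut at about 11% in these data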;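 note: 0% = DMSO-treated cells and 100% = recombinant Lucia luciferase without cells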
Starred values were filed as active, the others as inactive. Only a selection was taken, and hits are over-represented in it overall.

`O=C1c2ccccc2C(O)N1c1ccccc1` (centres undefined) gave TTR transcr act 0.
Screening CCC(C)(C)n1nnnc1C(c1ccc(C)cc1)N1CCN(C(=O)c2ccco2)CC1 (centres undefined) returned TTR transcr act 0.
For CC(C)OC(=O)/C(=C\c1ccccc1)NC(=O)c1ccccc1 the results were TTR transcr act 0.
`O=C(OCC#CCSc1nnc(-c2cccc3ccccc23)o1)c1ccc(C(F)(F)F)cc1` gave TTR transcr act -1.
For Cc1cc(NC(=O)CSCC(=O)N(C)Cc2ccc(F)cc2)no1 the results were TTR transcr act 13*, HuH7 TTR inh -11 and TTR up confirm -1.
Screening Cc1ccc2c(c1)nnn2C1CCN(C(=O)NCc2ccccc2)CC1 returned TTR transcr act 9.7*, HuH7 TTR inh 6 and TTR up confirm -1.
`O=C(c1cccc(Cl)c1)N1CCN(c2ccnc3cc(Cl)ccc23)CC1` gave TTR transcr act -3.
Screening CCN(C(=O)c1ccc(Cl)c([N+](=O)[O-])c1)c1ccccc1 returned TTR transcr act 1.
Screening COc1cc(/C=C(/C#N)C(=O)NC(C)c2ccccc2)cc(OC)c1O (centres undefined) returned TTR transcr act 0.
`Cc1ccc(NC(=S)Nc2cc(C)on2)cc1` gave TTR transcr act 1.
For COC(=O)c1cc(-c2cc(Cl)cc(Cl)c2)c(=O)n2c1CCC2 the results were TTR transcr act 4.
Cc1onc(C(=O)N2CCN(C(c3ccccc3)c3ccccc3)CC2)c1Br was read as TTR transcr act -1.
`O=C1[C@H]2[C@@H](/C=C/c3ccccc3)N3C(=O)CN(CC4CC4)C(=O)[C@@]3(Cc3ccccc3)[C@H]2C(=O)N1c1ccccc1` gave TTR transcr act -1.
`COc1ccc(C)cc1NC(=O)CN1CCCN(S(=O)(=O)c2ccc(Br)cc2)CC1` gave TTR transcr act 0.
`Cc1[nH]c2c(ccc3cccnc32)c1C` gave TTR transcr act 12*, HuH7 TTR inh -28 and TTR up confirm -1.
`CCn1cc(S(=O)(=O)NC2CCCCC2)cn1` gave TTR transcr act 2.
`COc1cccc(Sc2cc(N3CCOCC3)nc(-c3ccccc3)n2)c1` gave TTR transcr act -2.
`FC(F)(F)c1ccccc1NC(=S)OCCN1CCCC12CCC(c1ccccc1)CC2` (centres undefined) gave TTR transcr act 1.
For FC(F)(F)Oc1cccc(Cn2ccc3ccc(-c4ccc5ccn(Cc6cccc(OC(F)(F)F)c6)c5c4)cc32)c1 the results were TTR transcr act 0.
Screening COc1ccc(Oc2nc(-c3ccccc3)ncc2S(=O)(=O)c2ccccc2)cc1 returned TTR transcr act 6.
Screening c1ccc(CN2CCN(c3ncnc4sccc34)CC2)cc1 returned TTR transcr act -5.
Screening CCCC1NC(=O)c2cccnc2-n2c1nc1ccc(OC)cc1c2=O (centres undefined) returned TTR transcr act 1.
`CCOC(=O)N/N=C/c1ccc(F)cc1F` gave TTR transcr act 26*, HuH7 TTR inh -4 and TTR up confirm 0.
For COC(=O)[C@]12CCCCC=C1N(Cc1ccc(OC)cc1)C(=O)[C@@H]2CC(=O)NCCCCc1ccccc1 the results were TTR transcr act 10.
Screening C[C@@H]1CCN(C2CC2)S(=O)(=O)c2c(cccc2N2CCC[C@H]2C)O1 returned TTR transcr act -1.
C=CC[C@H](CC(=O)NCCO)C(=O)NCCOC(=O)[C@@H](CC=C)CC(=O)OC(C)(C)C was read as TTR transcr act 13*, HuH7 TTR inh -8 and TTR up confirm 1.
`CCCCCCC(=O)NC1CCCCN(Cc2ccc(C)cc2)C1=O` (centres undefined) gave TTR transcr act -1.
CCOC(=O)c1sc(N(Cc2ccccc2)C(=O)COC(=O)c2ccccc2O)nc1C was read as TTR transcr act 13*, HuH7 TTR inh -14 and TTR up confirm 1.
For C[C@@H]1CCCN1c1ccc2c(c1)O[C@H]1CCN(C1)S2(=O)=O the results were TTR transcr act -3.
For NC(=O)C1CCN(c2nc(-c3ccc(OCc4ccccc4)cc3)cs2)CC1 the results were TTR transcr act -2.
COC(=O)[C@]12C[C@H](CC(=O)N3CCSCC3)C(=O)N(Cc3ccc(Cl)cc3Cl)C1=C[C@H](C(C)C)O[C@@H]2C1CC1 was read as TTR transcr act 1.
For CSc1nc2ccc(NC(=O)c3ccccn3)cc2s1 the results were TTR transcr act -3.
`O=C(OCc1cn(Cc2ccc(C(F)(F)F)cc2)nn1)N1CCOCC1` gave TTR transcr act 1.
Screening O=C(Nc1ccc2c(c1)OCO2)c1cncc(Br)c1 returned TTR transcr act 11*, HuH7 TTR inh -3 and TTR up confirm 0.
Screening COc1ccc(-n2cc(CNCCCN3CCCC3=O)c(-c3ccccc3Cl)n2)cc1 returned TTR transcr act 1.
Screening Oc1ccc(C(=S)N2CCCCC2)cc1 returned TTR transcr act 10*, HuH7 TTR inh 2 and TTR up confirm -1.
Screening COc1ccc(N2C(=O)C3C4C=CC(C4)C3C2=O)nn1 (centres undefined) returned TTR transcr act 1.
O=C(NC1CC1)C(Cl)c1ccccc1 (centres undefined) was read as TTR transcr act 0.
Screening Cc1ccnc(NC(=S)N2CC3CN(c4cccc(C(F)(F)F)c4)CC3C2)c1 (centres undefined) returned TTR transcr act 3.
`CN1C(=O)[C@H]2[C@@H](c3ccccc3)N[C@]3(CCCN(Cc4ccco4)C3=O)[C@H]2C1=O` gave TTR transcr act 10*, HuH7 TTR inh -7 and TTR up confirm 1.
CC(C)C[C@@H](NC(=O)OC(C)(C)C)C(=O)N1O[C@]23C=C[C@]14C[C@@H](O)CC[C@]4(C)C2CC[C@]1(C)[C@@H]([C@H](C)/C=C/[C@H](C)C(C)C)CC[C@H]13 (some centres undefined) was read as TTR transcr act 2.
`O=C(O)C1CCCCC1C(=O)Nc1ccc(F)c(F)c1` (centres undefined) gave TTR transcr act 12*, HuH7 TTR inh -7 and TTR up confirm 0.
CCOC(=O)[C@@]12CCC3=C1N(CCC3)C(=O)[C@H](CC(=O)NCc1cccs1)C2 was read as TTR transcr act 0.
For CCC1(CC)C(=O)Nc2ccccc21 the results were TTR transcr act 6.
O=C(N[C@@H](Cc1ccccc1)C(=O)N1CCC2CCN(S(=O)(=O)c3ccccc3)CC21)[C@@H]1CCCN1 (some centres undefined) was read as TTR transcr act 0.
Screening O=S(=O)(c1ccc(SCCOc2ccc(Br)cc2)nc1)N1CCCC1 returned TTR transcr act -2.
Screening Cc1ccc(S(=O)(=O)N2C=C(c3ccccc3)c3ccccc3-c3ccccc32)cc1 returned TTR transcr act 3.
Screening CCN(Cc1cccs1)C(=O)CN1C(=O)NC(c2ccccc2)(c2ccccc2)C1=O returned TTR transcr act -1.
